Screening data from PubChem.
Compounds with a hit are over-represented: about 8% of the library has one in this group of screens.
Coupling enz – qHTS Assay for Inhibitors of Fructose-1,6-bisphosphate Aldolase from Giardia Lamblia: Coupling assay counterscreen | AID 2472, 2010 | coupling enzyme system counterscreen, AmpLite Red fluorescence | actives 0.67% (n = 290,000) | activity change, negative = inhibition, % at 58.2 µM, hits read low; in the data active = activity change below about -30%
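Final compound at 57.5 uM, incubated 10 min at RT with coupling enzyme reagent (glyceraldehyde-3-phosphate), then 20 min with substrate and AmpLite Red detection. Fluorescence read at 525/598 nm; tests interference with the coupling assay, not aldolase inhibition.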
VP16 counter – VP16 counterscreen qHTS for inhibitors of ROR gamma transcriptional activity; Drosophila S2 Gal4-VP16 UAS-luciferase, luminescence, 20 h; Potency, µM (doses to about 53.6 µM), inactives show at the highest dose activity, negative = inhibition, hits mostly inhibitors; actives 3.5% (n = 310,000);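 also: Gal4-VP16 expression switched on by copper sulfate through the metallothionein promoter; potency is read from the fitted curve at half-maximal effect; nearly all actives have a fitted effect of over 50% in size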
TSHR antag – Antagonists of the Thyroid Stimulating Hormone Receptor: HTS campaign. Thyrotropin receptor (Homo sapiens), P16473. actives 0.2% (n = 330,000). activity change, negative = inhibition, % at 11.5 µM. TSHR-expressing cells, TSH-stimulated cAMP HTRF, 2 h; stronger effect = lower value;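 active = activity change below a set negative limit, meaning inhibition stronger than a set level, cut at about -70% in these data; inconclusive = activity change between two set negative limits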
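Cell-based HTRF cAMP assay; TSHR cells + compound, TSH EC80 (4nM final), 2 h, 37 deg C. Lysis with anti-cAMP cryptate and cAMP-d2, 30 min RT, read 665/620 nm.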
ELG1 repair inh – qHTS screen for small molecules that inhibit ELG1-dependent DNA repair in human embryonic kidney (HEK293T) cells expressing luciferase-tagged ELG1 | actives 2.3% (n = 330,000) | AID 504467, 2011 | HEK293T ELG1-luciferase reporter, luminescence, 16 h; DNA damage induced by 5-fluorouridine | Potency, µM (doses to about 46.1 µM), inactives show top-dose activity change, negative = inhibition, actives largely listed as inhibitors; also: potency is read from the fitted curve at half-maximal effect; nearly all actives have a fitted effect of over 55% in size
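Reporter activity after DNA damage by 5-fluorouridine is monitored. Compound-treated cells incubate 16 hr at 37 °C, then ONE-Glo is added for 30 min before luminescence reading.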
RORg inh – qHTS for inhibitors of ROR gamma transcriptional activity; Nuclear receptor ROR-gamma (Mus musculus), P51450; Drosophila S2 Gal4-RORgamma UAS-luciferase reporter, 20 h; Potency, µM (series often up to 53.6 µM), inactives show at the highest dose activity change, negative = inhibition, actives largely listed as inhibitors; actives 5.4% (n = 310,000); also: potency is read from the fitted curve at half-maximal effect; nearly all actives have a fitted effect of over 60% in size
Target sequence (P51450 whole entry, looked up, the tested form may be a part): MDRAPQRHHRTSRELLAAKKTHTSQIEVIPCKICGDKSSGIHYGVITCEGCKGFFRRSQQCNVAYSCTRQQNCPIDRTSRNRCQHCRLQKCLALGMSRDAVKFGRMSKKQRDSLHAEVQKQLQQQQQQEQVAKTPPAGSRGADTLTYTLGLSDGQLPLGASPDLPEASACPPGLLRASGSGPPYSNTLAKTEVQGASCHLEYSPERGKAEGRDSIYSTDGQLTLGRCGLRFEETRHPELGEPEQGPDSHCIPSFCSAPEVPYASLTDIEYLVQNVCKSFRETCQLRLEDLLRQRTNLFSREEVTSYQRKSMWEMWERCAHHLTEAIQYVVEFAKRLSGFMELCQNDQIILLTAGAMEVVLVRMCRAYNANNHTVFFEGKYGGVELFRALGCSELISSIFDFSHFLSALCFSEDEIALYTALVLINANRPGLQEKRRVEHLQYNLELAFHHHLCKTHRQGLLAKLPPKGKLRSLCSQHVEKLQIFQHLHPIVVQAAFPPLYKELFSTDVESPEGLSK
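Drosophila Schneider cells stably carrying a metallothionein-driven Gal4 DBD–ROR gamma fusion and a UAS-Photinus luciferase reporter were exposed to compound for 1 hr, then induced with copper sulfate (700 uM final) for 20 hr at ambient temperature before luminescence reading.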
The depositor's hits bear a star; u = inconclusive; x = no result shown; [ ] = dose if it differs, or a comment. Unless noted, calls follow the shape of the dose curve; as a rule, active = well fitted curve in the direction sought with a large enough effect; inconclusive = small, poorly fitted or top-dose-only effect, or another doubt; inactive = no such curve, though single readings can be large; an effect the other way counts as inactive or inconclusive. % is scaled to controls: 0 for no effect and ±100 for the full control effect.

SMILES	Coupling enz	VP16 counter	TSHR antag	ELG1 repair inh	RORg inh
CN(C)S(=O)(=O)c1cccc(NC(=O)c2ccc(N3CCOCC3)c([N+](=O)[O-])c2)c1	-2	2%	-1	18µM*	u
Cc1ccc(C)c(C(=O)COc2ccccc2[N+](=O)[O-])c1	-1	13µM*	-1	2%	-97%
O=C1C(Nc2ccccc2)=C/C(=N/S(=O)(=O)c2cccs2)c2ccccc21	-38*	5µM*	-35	6.5µM*	4.5µM*
C=CCNc1cc(C(F)(F)F)nc(-c2ccccn2)n1	2	7.1µM*	5	20%	1.6µM*
Cc1ccc(C(=O)O)c(C(=O)Nc2nc3ccccc3s2)c1	1	1%	1	u	0%
Fc1cccc(/C=N/Nc2ccccn2)c1	-5	u	9	u	11µM*
Cc1ccc(S(=O)(=O)N2CCCC2C(=O)Nc2nc3c(s2)CCCC3)cc1 (stereo not given)	1	u	-10	-26%	u
CCCCN1CC(=O)N2[C@H]3c4ccccc4OC[C@@H]3[C@H](C(=O)OCC)[C@]2(C)C1=O	x	x	-1	17%	x
O=[N+]([O-])c1ccc(O)c(/C=N/n2cnnc2)c1	7	0%	-5	1%	-14%
O=C(COC(=O)c1ccc2c(c1)C(=O)N(Cc1ccco1)C2=O)NCC(F)(F)F	-1	3%	19	2%	5%
Cc1cc(NC(=S)NC(=O)c2ccco2)c2ccccc2n1	2	1%	-2	u	11µM*
Cc1cc(C)nc(NC(=S)Nc2cccc(F)c2)c1	-1	7.1µM*	3	8%	1.8µM*
Cc1ccc(S(=O)(=O)N2CCOCC2)cc1NC(=O)CSc1nnc(C2CC2)n1C1CC1	x	x	4	0%	x
FC(F)(F)c1cccc(NCc2n[nH]c(=S)n2C2CCCCC2)c1	0	-23%	2	-11%	4.5µM*
CCCNc1c(NS(=O)(=O)c2ccc(OC)c(OC)c2)c(=O)oc2ccccc12	x	0%	18	-4%	3%
Cc1ccnc(NC(=O)c2sc3cc(Cl)ccc3c2Cl)c1	1	u	4	u	2µM*
Cn1ncc2c(NNC(=O)c3ccccc3Cl)ncnc21	0	u	-1	22%	1µM*
O=C(O)[C@@H]1CCCNC1	1	-2%[17 µM]	x	x	-3%[16.9 µM]
COc1ccc(-n2[nH]c(C)cc2=O)cc1	-32*	1%	2	0%	-13%
Nc1ncnc2c1ncn2[C@@H]1O[C@H](CNC(=O)[C@@H](N)Cc2ccc(C(F)(F)F)cc2)[C@@H](O)[C@H]1O	x	x	-7	u	x
O=C(O)CCC(=O)Nc1ccc2c(c1)Cc1cc(NC(=O)CCC(=O)O)ccc1-2	6	-3%	-3	15%	-17%
COc1ccc(-c2cn[nH]c2-c2ccc(OC)cc2O)cc1	3	20µM*	-4	10µM*	u
C#CCCc1ccccc1/C=[N+](/C)[O-]	x	x	20	u	x
O=C(CN1CCN(S(=O)(=O)c2ccc(F)cc2)CC1)Nc1ccccc1C(=O)NC1CC1	x	x	-4	-7%	x
COc1ccc(Br)cc1C(=O)Nc1cccc(NC(=O)c2ccco2)c1	1	-5%	-21	21µM*	26%
O=C(CCCN1C(=O)/C(=C/c2cccc(Br)c2)SC1=S)NCCCN1CCOCC1	x	0%	22	u	10µM*
O=C(Nc1ccc([N+](=O)[O-])cc1)Nc1ccc(OC(F)F)c(Cl)c1	0	13µM*	-45	u	u
Cc1cccc(NC(=S)NC2CC3CCCC(C2)N3Cc2ccccc2)c1C (stereo not given)	1	u	2	0%	14µM*
Nc1nc2cc(S(=O)(=O)NC3=NCCCCC3)ccc2s1	3	u	21	-1%	u
